Experimental data: publication PMC7862700, “An all-to-all approach to the identification of sequence-specific readers for epigenetic DNA modifications on cytosine”

What was measured:
Assay in all cases: DAPPL (digital affinity profiling via proximity ligation, sequencing); 10 mM Tris-HCl pH 7.5, 50 mM NaCl, 1 mM DTT, 4% glycerol, room temperature, 30 min; GST-TFs on glutathione beads, 16-mer random dsDNA library, 0.1% formaldehyde crosslink after washing; high values mean tight binding
Settings in all cases: protein: recombinant; tags: N-terminal GST; dsDNA, one strand shown
[1] = biological target: T1, FLI1 (Homo sapiens, UniProt Q01543 1-452)
T1 sequence: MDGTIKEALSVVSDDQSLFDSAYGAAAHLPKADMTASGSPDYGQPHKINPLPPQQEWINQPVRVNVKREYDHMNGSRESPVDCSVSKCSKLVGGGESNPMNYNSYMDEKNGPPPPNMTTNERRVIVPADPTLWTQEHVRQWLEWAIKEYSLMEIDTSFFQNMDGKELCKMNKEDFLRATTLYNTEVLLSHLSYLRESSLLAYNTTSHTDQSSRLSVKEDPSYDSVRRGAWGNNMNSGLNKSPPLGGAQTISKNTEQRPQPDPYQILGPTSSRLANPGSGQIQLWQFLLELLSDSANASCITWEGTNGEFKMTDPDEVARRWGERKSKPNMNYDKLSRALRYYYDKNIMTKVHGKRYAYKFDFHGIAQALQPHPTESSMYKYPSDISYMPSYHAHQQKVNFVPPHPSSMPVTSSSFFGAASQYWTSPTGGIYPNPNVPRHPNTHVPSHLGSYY
In short: (§1)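 Human transcription factors fused to GST were expressed in yeast, captured on glutathione beads, given DNA barcodes and pooled with a GST-only negative control. Pools were incubated with 200 nmole of a 16-mer random double-stranded DNA library in Tris/NaCl/DTT/glycerol buffer at room temperature for 30 min. They were then washed, crosslinked with 0.1% formaldehyde, proximity-ligated (BsaI/T4 ligase, 1 h, 37 °C), PCR-amplified and sequenced on an Illumina NextSeq500. Binding signal is each 6-mer's read frequency for a factor divided by its frequency for the GST control.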

[2] = biological target: T2, GABPA (Homo sapiens, UniProt Q06546 1-454)
T2 sequence: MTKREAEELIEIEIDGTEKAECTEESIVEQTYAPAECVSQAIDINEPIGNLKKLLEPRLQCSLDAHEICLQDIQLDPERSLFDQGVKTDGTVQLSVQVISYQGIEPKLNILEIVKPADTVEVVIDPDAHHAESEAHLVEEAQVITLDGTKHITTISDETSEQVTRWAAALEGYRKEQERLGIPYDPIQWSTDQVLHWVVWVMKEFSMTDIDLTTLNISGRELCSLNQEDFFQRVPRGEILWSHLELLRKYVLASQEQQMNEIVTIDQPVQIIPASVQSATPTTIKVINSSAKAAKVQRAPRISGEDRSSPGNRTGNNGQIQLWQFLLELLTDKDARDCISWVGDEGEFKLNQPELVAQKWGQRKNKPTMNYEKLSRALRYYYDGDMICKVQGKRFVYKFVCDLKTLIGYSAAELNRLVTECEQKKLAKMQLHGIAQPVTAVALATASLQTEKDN
In short: as §1

[3] = biological target: T3, ERG (Homo sapiens, UniProt P11308 1-479)
T3 sequence: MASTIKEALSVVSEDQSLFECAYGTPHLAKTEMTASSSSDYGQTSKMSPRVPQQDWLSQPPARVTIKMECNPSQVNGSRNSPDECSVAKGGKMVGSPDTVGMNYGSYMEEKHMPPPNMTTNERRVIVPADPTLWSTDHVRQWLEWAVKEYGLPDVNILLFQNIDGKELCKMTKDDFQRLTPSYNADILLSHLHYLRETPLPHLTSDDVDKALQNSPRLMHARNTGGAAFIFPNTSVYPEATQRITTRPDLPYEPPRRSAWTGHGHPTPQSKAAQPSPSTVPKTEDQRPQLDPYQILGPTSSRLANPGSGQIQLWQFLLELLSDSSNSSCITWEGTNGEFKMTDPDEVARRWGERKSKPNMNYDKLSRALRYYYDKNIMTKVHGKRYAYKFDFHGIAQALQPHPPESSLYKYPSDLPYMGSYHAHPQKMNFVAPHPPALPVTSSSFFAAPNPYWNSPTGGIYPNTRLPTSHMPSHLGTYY
In short: as §1

[4] = biological target: ELF1 (Homo sapiens, UniProt P32519 1-619)
In short: as §1

[5] = biological target: T4, EHF (Homo sapiens, UniProt Q9NZC4 1-300)
T4 sequence: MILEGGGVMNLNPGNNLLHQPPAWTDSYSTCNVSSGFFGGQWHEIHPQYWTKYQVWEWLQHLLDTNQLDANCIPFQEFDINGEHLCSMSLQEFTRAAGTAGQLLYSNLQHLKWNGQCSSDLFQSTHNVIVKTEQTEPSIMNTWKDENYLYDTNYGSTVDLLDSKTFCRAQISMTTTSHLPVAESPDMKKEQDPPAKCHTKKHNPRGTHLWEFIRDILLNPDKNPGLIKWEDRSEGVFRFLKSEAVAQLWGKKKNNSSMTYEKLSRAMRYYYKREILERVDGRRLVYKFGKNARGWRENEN
In short: as §1

[6] = biological target: T5, SPIC (Homo sapiens, UniProt Q8N5J4 1-248)
T5 sequence: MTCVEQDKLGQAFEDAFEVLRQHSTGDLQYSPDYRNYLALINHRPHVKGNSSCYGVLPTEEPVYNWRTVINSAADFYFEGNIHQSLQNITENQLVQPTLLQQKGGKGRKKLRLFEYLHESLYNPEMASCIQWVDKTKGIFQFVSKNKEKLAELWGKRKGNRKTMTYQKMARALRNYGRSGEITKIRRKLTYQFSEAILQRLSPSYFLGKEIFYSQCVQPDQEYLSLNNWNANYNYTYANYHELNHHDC
In short: as §1

[7] = biological target: ELF4 (Homo sapiens, UniProt Q99607 1-663)
In short: as §1

[8] = biological target: T6, ELK4 (Homo sapiens, UniProt P28324-2 1-405)
T6 sequence: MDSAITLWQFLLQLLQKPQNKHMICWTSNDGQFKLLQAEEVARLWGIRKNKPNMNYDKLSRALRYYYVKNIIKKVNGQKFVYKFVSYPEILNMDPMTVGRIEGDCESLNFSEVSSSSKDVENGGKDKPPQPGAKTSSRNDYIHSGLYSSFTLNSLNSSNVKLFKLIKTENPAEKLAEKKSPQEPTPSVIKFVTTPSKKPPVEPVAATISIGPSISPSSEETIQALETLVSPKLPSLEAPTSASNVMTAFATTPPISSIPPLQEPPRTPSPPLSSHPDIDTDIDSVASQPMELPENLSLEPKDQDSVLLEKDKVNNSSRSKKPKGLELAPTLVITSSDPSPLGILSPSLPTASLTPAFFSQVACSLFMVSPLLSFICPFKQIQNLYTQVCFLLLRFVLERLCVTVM
In short: as §1

[9] = biological target: T7, ETV2 (Homo sapiens, UniProt O00321 1-342)
T7 sequence: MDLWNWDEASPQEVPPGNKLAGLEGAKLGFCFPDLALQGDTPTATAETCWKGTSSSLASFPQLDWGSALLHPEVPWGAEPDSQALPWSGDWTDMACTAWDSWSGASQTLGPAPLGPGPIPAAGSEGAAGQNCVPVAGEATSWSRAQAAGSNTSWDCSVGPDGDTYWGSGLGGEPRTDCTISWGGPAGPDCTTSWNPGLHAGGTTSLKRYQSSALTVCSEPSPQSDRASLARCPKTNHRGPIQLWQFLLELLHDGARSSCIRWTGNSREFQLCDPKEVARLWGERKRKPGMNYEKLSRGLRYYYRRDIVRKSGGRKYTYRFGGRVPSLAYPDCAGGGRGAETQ
In short: as §1

[10] = biological target: T8, ELF3 (Homo sapiens, UniProt P78545 1-371)
T8 sequence: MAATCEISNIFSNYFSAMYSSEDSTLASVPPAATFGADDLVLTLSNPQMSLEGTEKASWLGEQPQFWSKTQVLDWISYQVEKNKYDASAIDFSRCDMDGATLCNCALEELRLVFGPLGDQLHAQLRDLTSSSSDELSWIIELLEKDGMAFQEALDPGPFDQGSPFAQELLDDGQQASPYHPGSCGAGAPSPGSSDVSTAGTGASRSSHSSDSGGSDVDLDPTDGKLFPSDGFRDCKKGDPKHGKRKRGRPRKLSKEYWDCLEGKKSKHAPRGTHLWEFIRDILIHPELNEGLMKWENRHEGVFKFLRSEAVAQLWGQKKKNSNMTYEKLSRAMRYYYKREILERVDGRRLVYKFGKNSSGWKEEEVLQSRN
In short: as §1

[11] = biological target: T9, ETV3L (Homo sapiens, UniProt Q6ZN32 1-361)
T9 sequence: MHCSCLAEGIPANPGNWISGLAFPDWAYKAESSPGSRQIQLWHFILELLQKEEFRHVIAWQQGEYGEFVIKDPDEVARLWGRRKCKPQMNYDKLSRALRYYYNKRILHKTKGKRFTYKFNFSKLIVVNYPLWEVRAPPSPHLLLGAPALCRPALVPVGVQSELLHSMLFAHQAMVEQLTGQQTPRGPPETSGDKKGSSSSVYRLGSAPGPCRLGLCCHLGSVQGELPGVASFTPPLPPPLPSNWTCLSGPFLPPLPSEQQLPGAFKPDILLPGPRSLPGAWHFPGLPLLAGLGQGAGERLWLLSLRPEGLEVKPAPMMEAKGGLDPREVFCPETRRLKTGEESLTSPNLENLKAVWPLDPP
In short: as §1

[12] = biological target: T10, ETS2 (Homo sapiens, UniProt P15036 1-469)
T10 sequence: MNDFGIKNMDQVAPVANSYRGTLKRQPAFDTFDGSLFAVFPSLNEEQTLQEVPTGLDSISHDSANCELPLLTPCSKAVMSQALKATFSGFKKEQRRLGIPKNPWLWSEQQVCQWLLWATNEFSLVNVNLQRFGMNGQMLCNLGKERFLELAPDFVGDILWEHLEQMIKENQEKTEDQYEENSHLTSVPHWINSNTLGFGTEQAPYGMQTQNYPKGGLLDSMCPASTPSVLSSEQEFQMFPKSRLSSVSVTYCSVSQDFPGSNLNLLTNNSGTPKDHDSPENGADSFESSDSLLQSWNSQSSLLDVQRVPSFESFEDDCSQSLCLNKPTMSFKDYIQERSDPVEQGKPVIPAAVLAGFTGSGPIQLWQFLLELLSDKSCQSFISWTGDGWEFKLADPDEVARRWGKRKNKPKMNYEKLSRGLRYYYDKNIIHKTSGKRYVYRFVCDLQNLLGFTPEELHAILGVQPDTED
In short: as §1

[13] = biological target: T11, ETV7 (Homo sapiens, UniProt Q9Y603 1-341)
T11 sequence: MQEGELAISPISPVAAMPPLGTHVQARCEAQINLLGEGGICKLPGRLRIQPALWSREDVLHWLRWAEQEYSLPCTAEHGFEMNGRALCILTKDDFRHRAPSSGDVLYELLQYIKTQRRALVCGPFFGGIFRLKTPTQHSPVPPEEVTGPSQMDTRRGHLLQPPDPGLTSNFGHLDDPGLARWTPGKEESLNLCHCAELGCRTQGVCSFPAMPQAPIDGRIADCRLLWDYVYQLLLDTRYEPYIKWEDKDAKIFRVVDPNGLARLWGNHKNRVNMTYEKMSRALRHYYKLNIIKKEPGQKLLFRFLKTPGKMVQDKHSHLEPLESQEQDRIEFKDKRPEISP
In short: as §1

[14] = biological target: T12, ETV3 (Homo sapiens, UniProt P41162-2 1-143)
T12 sequence: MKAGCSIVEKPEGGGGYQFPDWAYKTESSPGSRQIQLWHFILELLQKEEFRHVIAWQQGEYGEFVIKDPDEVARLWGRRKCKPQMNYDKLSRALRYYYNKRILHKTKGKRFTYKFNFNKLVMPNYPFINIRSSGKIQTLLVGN
In short: as §1

[15] = biological target: ETV6 (Homo sapiens, UniProt P41212 1-452)
In short: as §1

Sequence of ELF1 (P32519 whole entry): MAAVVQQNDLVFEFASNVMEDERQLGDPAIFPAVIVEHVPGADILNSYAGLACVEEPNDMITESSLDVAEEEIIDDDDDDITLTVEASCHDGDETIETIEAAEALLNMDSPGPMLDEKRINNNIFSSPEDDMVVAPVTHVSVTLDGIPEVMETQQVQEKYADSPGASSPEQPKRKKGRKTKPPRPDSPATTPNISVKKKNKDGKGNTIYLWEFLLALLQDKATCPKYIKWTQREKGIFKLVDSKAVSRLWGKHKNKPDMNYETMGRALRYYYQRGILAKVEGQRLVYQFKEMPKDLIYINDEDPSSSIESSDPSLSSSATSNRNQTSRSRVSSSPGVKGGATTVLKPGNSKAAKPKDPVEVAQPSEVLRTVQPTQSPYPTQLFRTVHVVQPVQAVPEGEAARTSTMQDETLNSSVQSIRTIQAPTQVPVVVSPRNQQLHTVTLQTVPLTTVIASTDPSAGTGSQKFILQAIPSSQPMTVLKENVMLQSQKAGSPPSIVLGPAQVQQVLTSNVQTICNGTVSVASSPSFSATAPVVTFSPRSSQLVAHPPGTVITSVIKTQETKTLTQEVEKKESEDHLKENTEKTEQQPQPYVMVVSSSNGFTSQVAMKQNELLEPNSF
Sequence of ETV6 (P41212 whole entry): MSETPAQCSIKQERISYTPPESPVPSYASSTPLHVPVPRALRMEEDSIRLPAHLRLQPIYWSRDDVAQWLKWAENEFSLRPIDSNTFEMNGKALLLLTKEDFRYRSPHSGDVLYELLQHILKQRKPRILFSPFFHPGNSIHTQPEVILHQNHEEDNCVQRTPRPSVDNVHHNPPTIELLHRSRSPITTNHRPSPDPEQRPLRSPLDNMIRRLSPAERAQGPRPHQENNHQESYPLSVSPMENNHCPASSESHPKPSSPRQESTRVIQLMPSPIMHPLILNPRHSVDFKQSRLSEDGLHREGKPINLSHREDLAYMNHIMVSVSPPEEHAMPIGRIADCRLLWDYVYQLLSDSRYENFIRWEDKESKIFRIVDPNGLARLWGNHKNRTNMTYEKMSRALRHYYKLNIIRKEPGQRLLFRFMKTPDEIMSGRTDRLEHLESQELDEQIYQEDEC
Sequence of ELF4 (Q99607 whole entry): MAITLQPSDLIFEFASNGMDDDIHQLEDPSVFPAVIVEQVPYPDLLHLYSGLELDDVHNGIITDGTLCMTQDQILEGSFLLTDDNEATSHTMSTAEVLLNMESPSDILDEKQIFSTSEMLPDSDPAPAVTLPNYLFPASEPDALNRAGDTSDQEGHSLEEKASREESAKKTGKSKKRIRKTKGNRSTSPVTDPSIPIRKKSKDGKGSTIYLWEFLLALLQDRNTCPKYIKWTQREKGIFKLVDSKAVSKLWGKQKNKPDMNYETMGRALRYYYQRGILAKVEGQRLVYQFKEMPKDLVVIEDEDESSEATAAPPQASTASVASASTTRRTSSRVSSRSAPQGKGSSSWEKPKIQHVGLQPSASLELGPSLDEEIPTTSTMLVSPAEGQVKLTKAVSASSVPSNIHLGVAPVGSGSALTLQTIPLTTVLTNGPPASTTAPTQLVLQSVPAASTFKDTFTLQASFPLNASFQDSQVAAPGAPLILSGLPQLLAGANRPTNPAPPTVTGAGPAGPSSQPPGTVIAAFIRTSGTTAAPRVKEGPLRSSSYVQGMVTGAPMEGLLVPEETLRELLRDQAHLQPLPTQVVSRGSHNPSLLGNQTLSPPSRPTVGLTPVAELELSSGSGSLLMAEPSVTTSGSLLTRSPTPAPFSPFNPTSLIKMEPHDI

Sequence	binding signal [1]	binding signal [2]	binding signal [3]	binding signal [4]	binding signal [5]	binding signal [6]	binding signal [7]	binding signal [8]	binding signal [9]	binding signal [10]	binding signal [11]	binding signal [12]	binding signal [13]	binding signal [14]	binding signal [15]
CATGCG	1.01 fold enrichment (6-mer frequency, TF over GST control)	1.06 fold enrichment (6-mer frequency, TF over GST control)	1.03 fold enrichment (6-mer frequency, TF over GST control)	1.07 fold enrichment (6-mer frequency, TF over GST control)	1.06 fold enrichment (6-mer frequency, TF over GST control)	1 fold enrichment (6-mer frequency, TF over GST control)	1.02 fold enrichment (6-mer frequency, TF over GST control)	1.11 fold enrichment (6-mer frequency, TF over GST control)	1 fold enrichment (6-mer frequency, TF over GST control)	1.29 fold enrichment (6-mer frequency, TF over GST control)	1.01 fold enrichment (6-mer frequency, TF over GST control)	1 fold enrichment (6-mer frequency, TF over GST control)	1.21 fold enrichment (6-mer frequency, TF over GST control)	1.03 fold enrichment (6-mer frequency, TF over GST control)	1.16 fold enrichment (6-mer frequency, TF over GST control)
GTAAGC	1.02 fold enrichment (6-mer frequency, TF over GST control)	–	–	–	–	1.01 fold enrichment (6-mer frequency, TF over GST control)	–	–	–	–	–	–	–	–	–
